Measured values as given in PubChem BioAssay (NCATS).
Results filed as inconclusive are left out. Active and inactive are the calls of the source. Calls come from the whole dose curve; as a rule, active = well fitted curve in the direction sought with a large enough effect; inconclusive = small, poorly fitted or top-dose-only effect, or another doubt; inactive = no such curve, though single readings can be large; an effect the other way counts as inactive or inconclusive.

Assays:
[1] = OV-KATE Cancer Cell Toxicity qHTS against the NCATS CANVASS Library (AID 1347345)
In short: (§1)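 Following a 4 h pre-incubation of 1000 seeded cells, compounds were pinned in an 11-pnt dilution series and left for 72 h; viability then came from CellTiter-Glo.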

[2] = HPAF-II Cancer Cell Toxicity qHTS against the NCATS CANVASS Library (AID 1347346); note: nearly all actives have a fitted effect of over 55% in size
In short: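 Using 1000 HPAF-II cells per well, we titrated compounds over 11 concentrations for 72 h at 37 degrees C/5% CO2, with bortezomib as control. Cell survival was quantified by CellTiter-Glo luminescence.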

[3] = UWB1.289 Cancer Cell Toxicity qHTS against the NCATS CANVASS Library (AID 1347347); note: nearly all actives have a fitted effect of over 60% in size
In short: as §1

[4] = OV-SAHO Cancer Cell Toxicity qHTS against the NCATS CANVASS Library (AID 1347348); note: nearly all actives have a fitted effect of over 55% in size
In short: as §1

[5] = Panc-1005 Cancer Cell Toxicity qHTS against the NCATS CANVASS Library (AID 1347349); note: nearly all actives have a fitted effect of over 60% in size
In short: as §1

[6] = SW1088 Cancer Cell Toxicity qHTS against the NCATS CANVASS Library (AID 1347350); conditions: SW1088 viability, CellTiter-Glo luminescence, 72 h; at 38.3 µM (top of the series); note: nearly all actives have a fitted effect of over 75% in size
In short: as §1

[7] = U-118MG Cancer Cell Toxicity qHTS against the NCATS CANVASS Library (AID 1347351)
In short: as §1

[8] = COV-362 Cancer Cell Toxicity qHTS against the NCATS CANVASS Library (AID 1347352)
In short: (§2)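 Using an ATP-based luminescent reagent after three days of treatment, toxicity is scored across an eleven-concentration range in wells holding 1000 cells each.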

[9] = A2780 Cisplatin Sensitive Ovarian Cancer Cell Toxicity qHTS against the NCATS CANVASS Library (AID 1347353); conditions: A2780 ovarian cancer viability, ATPLite luminescence, 72 h; at 46.1 µM (top of the series); note: nearly all actives have a fitted effect of over 60% in size
In short: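 Quantitative HTS format: eleven compound concentrations applied to pre-seeded cells, 72 h incubation at 37 °C, then ATP detection by luminescence.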

[10] = UWB1.289-WTBRCA1 Cancer Cell Toxicity qHTS against the NCATS CANVASS Library (AID 1347354); conditions: UWB1.289-WTBRCA1 viability, CellTiter-Glo luminescence, 72 h; at 38.3 µM (top of the series)
In short: as §2

[11] = HEK-293 Cancer Cell Toxicity qHTS against the NCATS CANVASS Library (AID 1347355); conditions: HEK-293 viability, CellTiter-Glo luminescence, 72 h; at 46.1 µM (top of the series); note: nearly all actives have a fitted effect of over 65% in size
In short: as §2

[12] = HPAF-II 24hr Apoptosis Induction qHTS against the NCATS CANVASS Library (AID 1347356)
In short: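 Using an 11-point qHTS format, HPAF-II cells in DMEM/10% FBS received compounds for 24 h; doxorubicin titration as control. Caspase-3/7 activity quantified by DEVD-luciferase luminescence.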

[13] = HEK293 18hr Apoptosis Induction qHTS against the NCATS CANVASS Library (AID 1347357)
In short: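 HEK293 cells (500 per well, DMEM with 10% FBS) were treated with natural products, incubated 18 hours at 37 degrees C, then caspase-3/7 activity was read by Caspase-Glo luminescence after 15 min at room temperature.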

[14] = HPAF-II 12hr Apoptosis Induction qHTS against the NCATS CANVASS Library (AID 1347358)
In short: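 Twelve-hour compound exposure of HPAF-II cells in DMEM with 10% FBS, then luminescent Caspase-Glo 3/7 detection after 15 min at room temperature; doxorubicin control.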

[15] = HEK293 24hr Apoptosis Induction qHTS against the NCATS CANVASS Library (AID 1347359)
In short: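 HEK293 cells, 500 per well, exposed to an 11-point compound series for 24 hours at 37 degrees C. Caspase 3/7 activity read by Caspase-Glo luminescence (DEVD substrate) after 15 min at room temperature.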

[16] = HPAF-II 18hr Apoptosis Induction qHTS against the NCATS CANVASS Library (AID 1347360)
In short: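 HPAF-II cells (500/well, DMEM + 10% FBS) were exposed to compounds for 18 hours at 37 degrees C. Caspase-3/7 activity was then read by Caspase-Glo 3/7 luminescence after 15 min at room temperature.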

[17] = HEK293 12hr Apoptosis Induction qHTS against the NCATS CANVASS Library (AID 1347361)
In short: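 Read-out: Caspase-Glo 3/7 luminescence (DEVD substrate), 15 min RT. Preceded by 12 h compound exposure of HEK293, 500 cells/well, 11-pt qHTS titration; doxorubicin titration as control.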

[18] = test system: NAD(P)H diaphorase (Clostridium kluyveri); experiment: Diaphorse counterscreen qHTS: Assay Interference Panel against the NCATS CANVASS Library (AID 1347362)
In short: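 Clostridium kluyveri diaphorase in PBS + 0.01% Tween-20 preincubated 15 min with compounds. Resazurin and NADH then added for 5 min at room temperature in the dark; resorufin fluorescence read (ex 525, em 598).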

[19] = target: Luciferin 4-monooxygenase (Photinus pyralis) (UniProt P08659); experiment: Firefly luciferase counterscreen qHTS: Assay Interference Panel against the NCATS CANVASS Library (AID 1347363)
In short: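 Purified P. pyralis luciferase (0.04 ug/mL, 4x reagent) added to Tris-acetate buffer with 0.013 mM D-luciferin, 0.013 mM ATP and 13.3 mM Mg-acetate; compounds preincubated 15 min, then luminescence read after 5 min, RT.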

[20] = KB-8-5-11 Cancer Cell Toxicity qHTS against the NCATS CANVASS Library (AID 1347364); conditions: KB-8-5-11 MDR cells viability, CellTiter-Glo, 72 h; at 46.1 µM (top of the series); note: nearly all actives have a fitted effect of over 75% in size
In short: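 Luminescent ATP signal (CellTiter-Glo, 10 min at room temperature) measured cell survival of KB-8-5-11 after 72 hr compound treatment. For confirmation, the cells were also grown with 1uM tariquidar.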

Measured: outcome

Chain of Luciferin 4-monooxygenase (Photinus pyralis) (P08659 whole entry, looked up): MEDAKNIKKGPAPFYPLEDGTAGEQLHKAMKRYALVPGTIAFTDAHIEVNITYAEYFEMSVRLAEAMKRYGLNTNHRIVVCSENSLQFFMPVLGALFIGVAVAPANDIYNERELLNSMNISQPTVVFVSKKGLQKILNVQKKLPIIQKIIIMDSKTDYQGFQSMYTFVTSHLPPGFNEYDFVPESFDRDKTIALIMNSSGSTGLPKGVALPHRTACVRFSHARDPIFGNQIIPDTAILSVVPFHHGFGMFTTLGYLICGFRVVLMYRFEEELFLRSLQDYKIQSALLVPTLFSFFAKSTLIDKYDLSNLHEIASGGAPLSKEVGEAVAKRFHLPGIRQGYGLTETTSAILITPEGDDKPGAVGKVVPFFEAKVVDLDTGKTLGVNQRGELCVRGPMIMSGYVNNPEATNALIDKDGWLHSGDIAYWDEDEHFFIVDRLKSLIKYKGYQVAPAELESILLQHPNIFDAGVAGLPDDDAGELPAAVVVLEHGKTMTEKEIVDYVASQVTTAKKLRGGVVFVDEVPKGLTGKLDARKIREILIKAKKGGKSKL

CN1CCC[C@@H]1c1cccnc1
inactive: all assays above
